{"source": "PubChem BioAssay AID2073", "about": "(Sanford-Burnham Center for Chemical Genomics, 2009)", "biological_target": "Voltage-dependent N-type calcium channel subunit alpha-1B (Homo sapiens) (UniProt Q00975)", "sequence (Q00975 whole entry, looked up)": "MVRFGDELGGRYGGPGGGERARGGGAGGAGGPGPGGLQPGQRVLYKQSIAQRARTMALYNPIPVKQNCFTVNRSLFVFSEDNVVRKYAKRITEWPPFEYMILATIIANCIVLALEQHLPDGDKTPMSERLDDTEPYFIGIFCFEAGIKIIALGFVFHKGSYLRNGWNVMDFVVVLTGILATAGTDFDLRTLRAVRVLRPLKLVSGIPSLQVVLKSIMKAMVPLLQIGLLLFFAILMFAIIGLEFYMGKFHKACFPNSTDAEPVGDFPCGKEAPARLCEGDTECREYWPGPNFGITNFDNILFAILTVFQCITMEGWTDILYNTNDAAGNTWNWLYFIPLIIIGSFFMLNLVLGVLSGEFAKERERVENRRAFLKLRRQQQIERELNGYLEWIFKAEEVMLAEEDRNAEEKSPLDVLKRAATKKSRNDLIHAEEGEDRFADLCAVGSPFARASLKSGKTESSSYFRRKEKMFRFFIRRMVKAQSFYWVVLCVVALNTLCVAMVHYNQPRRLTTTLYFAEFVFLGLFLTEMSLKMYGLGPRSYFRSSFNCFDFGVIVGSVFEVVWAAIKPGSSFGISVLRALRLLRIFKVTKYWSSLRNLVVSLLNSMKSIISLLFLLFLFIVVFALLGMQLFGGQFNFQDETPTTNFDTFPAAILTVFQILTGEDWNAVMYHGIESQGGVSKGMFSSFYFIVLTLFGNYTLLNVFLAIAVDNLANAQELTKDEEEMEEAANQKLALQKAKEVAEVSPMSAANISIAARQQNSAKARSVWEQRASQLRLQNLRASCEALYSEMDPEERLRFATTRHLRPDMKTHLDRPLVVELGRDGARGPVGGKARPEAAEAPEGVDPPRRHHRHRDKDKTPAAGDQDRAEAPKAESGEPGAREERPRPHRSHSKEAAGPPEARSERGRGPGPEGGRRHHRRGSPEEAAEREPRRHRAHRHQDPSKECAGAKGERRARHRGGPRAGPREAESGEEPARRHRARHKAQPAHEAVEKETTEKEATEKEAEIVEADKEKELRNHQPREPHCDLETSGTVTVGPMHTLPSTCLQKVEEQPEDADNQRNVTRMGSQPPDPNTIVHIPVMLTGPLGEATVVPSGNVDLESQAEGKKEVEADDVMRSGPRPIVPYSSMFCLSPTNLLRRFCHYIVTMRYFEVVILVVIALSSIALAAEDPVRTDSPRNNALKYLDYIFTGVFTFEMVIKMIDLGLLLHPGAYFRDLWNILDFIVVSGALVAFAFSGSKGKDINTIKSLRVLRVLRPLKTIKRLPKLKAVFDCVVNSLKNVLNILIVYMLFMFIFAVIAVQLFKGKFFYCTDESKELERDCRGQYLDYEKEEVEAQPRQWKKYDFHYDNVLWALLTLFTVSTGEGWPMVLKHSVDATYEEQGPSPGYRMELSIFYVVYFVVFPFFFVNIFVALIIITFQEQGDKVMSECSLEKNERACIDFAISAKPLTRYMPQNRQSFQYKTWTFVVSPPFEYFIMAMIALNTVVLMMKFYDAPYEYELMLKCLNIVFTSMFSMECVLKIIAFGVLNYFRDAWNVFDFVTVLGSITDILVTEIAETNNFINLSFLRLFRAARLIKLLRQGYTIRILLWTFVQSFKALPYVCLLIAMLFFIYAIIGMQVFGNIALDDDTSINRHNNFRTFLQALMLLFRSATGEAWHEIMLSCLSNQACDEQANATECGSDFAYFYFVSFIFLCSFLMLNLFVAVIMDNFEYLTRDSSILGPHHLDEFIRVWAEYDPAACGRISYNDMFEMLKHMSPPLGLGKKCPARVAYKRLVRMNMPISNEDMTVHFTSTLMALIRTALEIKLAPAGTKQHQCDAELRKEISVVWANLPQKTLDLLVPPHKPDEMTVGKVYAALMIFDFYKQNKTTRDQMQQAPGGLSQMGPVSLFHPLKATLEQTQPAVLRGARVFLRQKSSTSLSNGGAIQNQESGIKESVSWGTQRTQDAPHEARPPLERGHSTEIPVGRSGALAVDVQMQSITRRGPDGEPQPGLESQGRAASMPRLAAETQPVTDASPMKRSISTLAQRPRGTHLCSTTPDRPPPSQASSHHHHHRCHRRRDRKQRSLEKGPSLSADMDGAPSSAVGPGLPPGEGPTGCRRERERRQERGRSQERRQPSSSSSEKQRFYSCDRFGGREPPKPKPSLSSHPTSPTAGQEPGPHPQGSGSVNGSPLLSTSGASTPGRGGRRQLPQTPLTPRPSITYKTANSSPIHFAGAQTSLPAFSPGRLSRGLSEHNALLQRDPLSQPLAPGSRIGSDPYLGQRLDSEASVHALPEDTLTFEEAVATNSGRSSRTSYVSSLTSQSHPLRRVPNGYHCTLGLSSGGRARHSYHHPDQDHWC", "assay": "inhibitors of Mint1-CaV2.2 protein interaction, biochemical, HTRF (AID 2073)", "conditions": "at 20 µM, stronger effect = higher value", "key": {"[1]": {"conditions": "measured here: average of repeat tests"}}, "note": "Among all 290,000 compounds or so, about 570 (0.2%) were called active. Not shown: some 1% with an inconclusive outcome. No stated cut-off is given here; in the data, active means inhibition mostly above about 51% (no sharp cut-off); inconclusive means no clear call, values can overlap the other calls; inactive means mostly below about 53%. The full list was thinned out, with actives kept by preference.", "data": [{"smiles": "Cc1ccc(NS(=O)(=O)c2ccc(OCC(=O)N3CCOCC3)cc2)cc1", "values": [{"measurement": "inhibition", "value": "-10.3% (inactive)"}]}, {"smiles": "Cc1ccc(NC(=O)c2cc(N3C(=O)C=CC3=O)ccc2N2CCOCC2)cc1Cl", "values": [{"measurement": "inhibition", "value": "-7.4% (inactive)"}]}, {"smiles": "O=C(CSc1cccc2cccnc12)Nc1ccccc1F", "values": [{"measurement": "inhibition", "value": "12.1% (inactive)"}]}, {"smiles": "O=C(N/N=C/c1ccccc1)c1ccc(CN2C(=O)c3cccc4cccc2c34)cc1", "values": [{"measurement": "inhibition", "value": "36.4% (inactive)"}]}, {"smiles": "CC(=O)CN1C(=O)NC(c2ccccc2)(c2ccccc2)C1=O", "values": [{"measurement": "inhibition", "value": "12.2% (inactive)"}]}, {"smiles": "COC(=O)C1=C(C)NC(C)=C(C(=O)OCC2CCCO2)C1c1cccc(Br)c1", "note": "(centres undefined)", "values": [{"measurement": "inhibition", "value": "13.6% (inactive)"}]}, {"smiles": "CCC(C(=O)NC1CC1)n1nc(C)c2c(C)n(-c3ccc(C)cc3)nc2c1=O", "note": "(centres undefined)", "values": [{"measurement": "inhibition", "value": "9.6% (inactive)"}]}, {"smiles": "COc1ccc(N2C(=O)c3cc4ccccc4cc3C2=O)cc1", "values": [{"measurement": "inhibition", "value": "4.4% (inactive)"}]}, {"smiles": "CCOC(=O)CNc1nc(Cl)nc(N2CCCCC2)n1", "values": [{"measurement": "inhibition", "value": "6.2% (inactive)"}]}, {"smiles": "CC1(C(=O)N2CC3(CC(c4cccc([N+](=O)[O-])c4)=NO3)C[C@H]2C(=O)NCC(N)=O)CC1", "note": "(some centres undefined)", "values": [{"measurement": "inhibition", "value": "-4.4% (inactive)"}]}, {"smiles": "COc1cc(CNc2ccc3[nH]c(=O)[nH]c3c2)cc(Cl)c1OCC(=O)NC(C)(C)C", "values": [{"measurement": "inhibition", "value": "51.8% (active)"}]}, {"smiles": "Nn1cnnc1N/N=C\\c1ccc(-c2ccccc2[N+](=O)[O-])o1", "values": [{"measurement": "inhibition", "value": "62% (active)"}]}, {"smiles": "O=C(/C=C/c1ccco1)Nc1nc(-c2ccccn2)cs1", "values": [{"measurement": "inhibition", "value": "54.1% (active)"}]}, {"smiles": "COc1ccc(-n2c(C)c(C(=O)O)c3cc(OC)c4ccccc4c32)cc1", "values": [{"measurement": "inhibition", "value": "13.1% (inactive)"}]}, {"smiles": "C/C(CC(=O)Nc1ccc2c(c1)OCCO2)=N\\NC(=O)COc1ccccc1", "values": [{"measurement": "inhibition", "value": "1.2% (inactive)"}]}, {"smiles": "CCC1Oc2ccc(C)cc2N(CC(=O)N(Cc2ccncc2)Cc2ccco2)C1=O", "note": "(centres undefined)", "values": [{"measurement": "inhibition", "value": "10.2% (inactive)"}]}, {"smiles": "COc1ccc(CN(CC(=O)NC(C)C)C(=O)CCC(=O)Nc2nccs2)cc1", "values": [{"measurement": "inhibition", "value": "9.7% (inactive)"}]}, {"smiles": "CC(=O)c1sc2nc(CSc3nnnn3-c3ccccc3)[nH]c(=O)c2c1C", "values": [{"measurement": "inhibition", "value": "80.6% (active)"}]}, {"smiles": "COc1cc2c(cc1NC(=O)C(C)OC(=O)c1ccc(S(=O)(=O)Nc3ccccc3Cl)cc1)oc1ccccc12", "note": "(centres undefined)", "values": [{"measurement": "inhibition", "value": "56.6% (active)"}]}, {"smiles": "Cc1nc2ccc(NC(=O)N3CCCCC3)cc2nc1C", "values": [{"measurement": "inhibition", "value": "40.3% (inactive)"}]}, {"smiles": "CCOC(=O)c1ccc2c(c1)C1C=CCC1C(C(=O)O)N2", "note": "(centres undefined)", "values": [{"measurement": "inhibition", "value": "31% (inactive)"}]}, {"smiles": "COc1ccc(C(=O)Nc2ccc(CN3CCOCC3)cc2)cc1Br", "values": [{"measurement": "inhibition", "value": "3% (inactive)"}]}, {"smiles": "N=C1S/C(=C\\c2ccc(-c3cccc(Cl)c3)o2)C(=O)N1c1nccs1", "values": [{"measurement": "inhibition", "value": "35.6% (inactive)"}]}, {"smiles": "Cc1c(CCC(=O)O)c(=O)oc2cc(OCc3cccc(F)c3)ccc12", "values": [{"measurement": "inhibition", "value": "16.2% (inactive)"}]}, {"smiles": "CCc1ccc(C(=O)NNc2ccc(Cl)cc2)cc1", "values": [{"measurement": "inhibition", "value": "-10.8% (inactive)"}]}, {"smiles": "O=C(c1ccc(COc2ccc(F)cc2)o1)n1cc(Br)cn1", "values": [{"measurement": "inhibition", "value": "8% (inactive)"}]}, {"smiles": "COc1cc(Cl)c(C)cc1NC(=O)c1ccc2c(SCC(=O)O)c3c(nc2c1)CCCC3", "values": [{"measurement": "inhibition", "value": "53.2% (active)"}]}, {"smiles": "COc1ccc(NS(=O)(=O)c2ccc3c(c2)[C@H]2C=CC[C@H]2[C@@H](c2ccc(C(=O)O)cc2)N3)cc1", "values": [{"measurement": "inhibition", "value": "20.2% (inactive)"}]}, {"smiles": "O=C(NC(=S)Nc1cccc(S(=O)(=O)NC2=NCCC2)c1)c1cc(-c2ccco2)nc2ccccc12", "values": [{"measurement": "inhibition", "value": "61% (inactive)"}, {"measurement": "inhibition", "setting": "[1]", "value": 23.6, "unit": "%"}]}, {"smiles": "O=C(Cn1c(-c2ccco2)nc2ccccc21)N1CCCCC1", "values": [{"measurement": "inhibition", "value": "-14.9% (inactive)"}]}, {"smiles": "Cc1c(NC(=O)C2(C)CCCCC2)c(=O)n(-c2ccccc2)n1C", "values": [{"measurement": "inhibition", "value": "-0.1% (inactive)"}]}, {"smiles": "N#CC1=C2SCN(c3ccccc3)CN2C(=O)CC1c1ccccc1Cl", "note": "(centres undefined)", "values": [{"measurement": "inhibition", "value": "57.1% (inactive)"}, {"measurement": "inhibition", "setting": "[1]", "value": 35.2, "unit": "%"}]}, {"smiles": "O=C(N/N=C/c1ccc([N+](=O)[O-])o1)c1cn(-c2ccccc2)nc1-c1ccc(Cl)cc1", "values": [{"measurement": "inhibition", "value": "67.5% (active)"}]}, {"smiles": "CC(Oc1ccc(F)cc1Br)c1nc2ccccc2c(=O)[nH]1", "note": "(centres undefined)", "values": [{"measurement": "inhibition", "value": "10.2% (inactive)"}]}, {"smiles": "O=C(CN1CCOCC1)Nc1cccc(S(=O)(=O)N2CCCCCC2)c1", "values": [{"measurement": "inhibition", "value": "-5.9% (inactive)"}]}, {"smiles": "CC1(C)CC(NC(=O)c2ccccc2C(=O)NC2CC(C)(C)NC(C)(C)C2)CC(C)(C)N1", "values": [{"measurement": "inhibition", "value": "32.5% (inactive)"}]}, {"smiles": "O=C(N/N=C/c1ccc([N+](=O)[O-])o1)c1cn(-c2ccccc2)nc1-c1ccccc1", "values": [{"measurement": "inhibition", "value": "60.4% (inactive)"}, {"measurement": "inhibition", "setting": "[1]", "value": 2.1, "unit": "%"}]}, {"smiles": "CC(=O)Nc1ccc(S(=O)(=O)N2CCOCC2)cc1", "values": [{"measurement": "inhibition", "value": "11.4% (inactive)"}]}, {"smiles": "O=C([C@@H]1Cc2ccccc2CN1)N1CCN(Cc2ccccc2)CC1", "values": [{"measurement": "inhibition", "value": "8.9% (inactive)"}]}, {"smiles": "Cc1c(C(=O)/C=C/c2cccs2)oc2ccc(F)cc12", "values": [{"measurement": "inhibition", "value": "-6.1% (inactive)"}]}, {"smiles": "CN1CCN(c2ccccc2NC(=O)c2ccc3c(c2)OCCO3)CC1", "values": [{"measurement": "inhibition", "value": "8.9% (inactive)"}]}, {"smiles": "O=C(COC(=O)CCC(=O)c1cccs1)NCc1cccs1", "values": [{"measurement": "inhibition", "value": "-3.4% (inactive)"}]}, {"smiles": "O=C(O)c1ccc(/C=C/c2nc3sc4c(c3c(=O)[nH]2)CCC4)cc1", "values": [{"measurement": "inhibition", "value": "40.5% (inactive)"}]}, {"smiles": "Cc1cc2ccccn2c1C(=O)c1ccc(N/N=C/c2ccc(C(=O)O)cc2)c([N+](=O)[O-])c1", "values": [{"measurement": "inhibition", "value": "69.4% (active)"}]}, {"smiles": "COc1ccc(NC(=O)CCC(=O)N(Cc2ccc(OC)c(OC)c2)c2nccs2)cc1", "values": [{"measurement": "inhibition", "value": "6% (inactive)"}]}, {"smiles": "CCCn1c(SCC(=O)N2c3ccc(F)cc3CCC2C)nnc1-c1ccccn1", "note": "(centres undefined)", "values": [{"measurement": "inhibition", "value": "7% (inactive)"}]}, {"smiles": "O=C(Cc1n[nH]c(=O)c2ccccc12)NC(c1ccccc1)c1ccccc1", "values": [{"measurement": "inhibition", "value": "1.8% (inactive)"}]}, {"smiles": "CC(C)N(C(=O)Nc1ccc2nsnc2c1)C(C)C", "values": [{"measurement": "inhibition", "value": "60.7% (active)"}]}, {"smiles": "COc1ccc(-c2nnc(SCC(=O)NCc3cccs3)n2C(C)C)cc1", "values": [{"measurement": "inhibition", "value": "-14.7% (inactive)"}]}, {"smiles": "NCCOc1ccc(C2CCCCC2)cc1", "values": [{"measurement": "inhibition", "value": "-11.4% (inactive)"}]}, {"smiles": "O=C(O/N=C(\\c1ccccc1)c1ccncc1)c1ccccc1F", "values": [{"measurement": "inhibition", "value": "-7.6% (inactive)"}]}, {"smiles": "CCc1cccc(C)c1NC(=O)CSc1nc2ccc(N3C(=O)c4ccccc4C3=O)cc2s1", "values": [{"measurement": "inhibition", "value": "17.8% (inactive)"}]}, {"smiles": "O=C(Nc1ccc(-c2nc3ccccc3o2)cc1)c1ccc2c(c1)OCO2", "values": [{"measurement": "inhibition", "value": "66.2% (active)"}]}, {"smiles": "CC1CCN(C(=O)c2ccc3c(c2NCCO)C(=O)c2ccccc2C3=O)CC1", "values": [{"measurement": "inhibition", "value": "-7.6% (inactive)"}]}, {"smiles": "Cc1nn(C)c(Cl)c1CN1CCC(CO)(CC2CCCCO2)CC1", "note": "(centres undefined)", "values": [{"measurement": "inhibition", "value": "6.5% (inactive)"}]}, {"smiles": "COC(=O)C1C(O)=C(C=NC2CCCCC2)C(=O)CC1(C)C", "note": "(centres undefined)", "values": [{"measurement": "inhibition", "value": "10.7% (inactive)"}]}, {"smiles": "Cc1cc(C)c2nc(-c3ccccn3)cc(C(=O)Nc3ccc(S(=O)(=O)Nc4onc(C)c4C)cc3)c2c1", "values": [{"measurement": "inhibition", "value": "51% (active)"}, {"measurement": "inhibition", "setting": "[1]", "value": 52.5, "unit": "%"}]}, {"smiles": "CCOC(=O)CCCCCN1C(=O)c2cccc3cccc(c23)C1=O", "values": [{"measurement": "inhibition", "value": "-9.7% (inactive)"}]}, {"smiles": "COCc1c(C(=O)OCC(=O)NCCN2C(=O)CSC2=O)oc2ccccc12", "values": [{"measurement": "inhibition", "value": "1.8% (inactive)"}]}, {"smiles": "O=C(CCCn1c(=S)[nH]c2ccccc2c1=O)NC1CCCC1", "values": [{"measurement": "inhibition", "value": "-32.5% (inactive)"}]}]}
